# MARV entry inh: qHTS for inhibitors of binding or entry into cells for Marburg Virus. 300,000 compounds, 1.8% hits. Marburg virus pseudotyped entry inhibition, cell reporter. Potency, µM (titrated, usually from 37.8 µM), inactives show at the top dose activity change, negative = inhibition, most hits filed as inhibitors; calls by dose curve; tested in HEK293 cells; also: potency is read from the fitted curve at half-maximal effect; % is scaled to controls: 0 for no effect and ±100 for the full control effect
# HCV inh: qHTS Assay for Inhibitors of Hepatitis C Virus (HCV); Potency, µM (top dose mostly 41.8 µM), for the others: at the highest dose activity change, negative = inhibition, usual class: inhibitors; 340,000 compounds, 3.4% hits; AID 651820, 2012; Huh7.5.1 HCVcc-Cre infection, luciferase reporter, 44 h; also: potency is read from the fitted curve at half-maximal effect; % is scaled to controls: 0 for no effect and ±100 for the full control effect
#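 Infectious HCV cell culture screen: compound-treated cells (1,000/well, pre-plated 4 h) are infected with HCVcc-Cre at roughly 0.5 moi and grown 44 h. Infection is quantified by luciferase signal after 15 min substrate incubation at room temperature.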
# LASV entry inh: qHTS for Inhibitors of binding or entry into cells for Lassa Virus | Lassa virus pseudotype entry inhibition, cell reporter | Potency, µM (doses to about 37.9 µM), for the others: at the top dose activity change, negative = inhibition, usual class: inhibitors | 300,000 compounds, 1.2% hits; calls by dose curve; tested in HEK293 cells; also: potency is read from the fitted curve at half-maximal effect; % is scaled to controls: 0 for no effect and ±100 for the full control effect; nearly all actives have a fitted effect of over 50% in size
# Vaccinia Venus: qHTS for Stage-Specific Inhibitors of Vaccinia Orthopoxvirus: Venus Reporter Primary qHTS; Potency, µM (series often up to 36.5 µM), for the others: at the top dose activity change, negative = inhibition, most hits filed as inhibitors; 330,000 compounds, 0.46% hits; Vaccinia virus Venus reporter expression, fluorescence; calls by dose curve; tested in A549 cells; also: potency is read from the fitted curve at half-maximal effect; % is scaled to controls: 0 for no effect and ±100 for the full control effect; nearly all actives have a fitted effect of over 30% in size
# FMDV inh: High Throughput Screening for Foot and Mouth Disease Virus Antivirals; FMDV antiviral cell-based qHTS; Potency, µM (top dose mostly 57.9 µM), for the others: at the top dose activity change, negative = inhibition, most hits filed as inhibitors; 410,000 compounds, 1.2% hits; calls by dose curve; tested in HEK293T cells; also: read-out not given here; potency is read from the fitted curve at half-maximal effect; % is scaled to controls: 0 for no effect and ±100 for the full control effect; nearly all actives have a fitted effect of over 45% in size
# Vaccinia mCherry: qHTS for Stage-Specific Inhibitors of Vaccinia Orthopoxvirus: mCherry Reporter Primary qHTS | Vaccinia virus mCherry reporter infection, fluorescence | Potency, µM (top dose mostly 36.5 µM), inactives show at the top dose activity change, negative = inhibition, hits mostly inhibitors | 310,000 compounds, 0.63% hits; calls by dose curve; tested in A549 cells; also: potency is read from the fitted curve at half-maximal effect; % is scaled to controls: 0 for no effect and ±100 for the full control effect; nearly all actives have a fitted effect of over 35% in size
# HeLa G2M arrest: Cell cycle validation with wells to cells screening paradigm | Potency, µM, hits mostly inhibitors | HeLa cell cycle G2/M arrest, Hoechst DNA content imaging | AID 2441, 2010 | 25 compounds, 60% hits | shares compounds with MARV entry inh
# WI-38 tox: High Content Assay for Compounds that inhibit the Assembly of the Perinucleolar Compartment: WI-38 Cytotoxicity. shares compounds with MARV entry inh. AID 2729, 2010. Potency, µM (top dose mostly 46.1 µM), for inactives: at the highest dose activity change, negative = cytotoxicity, usual class: inhibitors. 120 tested, under 10 active. WI-38 normal lung fibroblasts, ATPLite luminescence ATP viability, 24 h
# PNC assembly inh: High Content Assay for Compounds that inhibit the Assembly of the Perinucleolar Compartment: Confirmation of PNC Inhibition; PC3M PTB-GFP, PNC prevalence imaging, 16 h; AID 2730, 2010; 120 compounds, 50% hits; shares compounds with MARV entry inh; Potency, µM (top dose mostly 46.1 µM), inactives show top-dose activity, negative = PNC inhibition, most hits filed as inhibitors
# PC3M casp3-7: High Content Assay for Compounds that inhibit the Assembly of the Perinucleolar Compartment: PC3M Caspase 3/7 Activation. 120 tested, under 10 active. shares compounds with MARV entry inh. PC3M-GFP caspase 3/7 activation, luminescence, 24 h. activity change, positive = activation, % at 46.1 µM
# * = called active by the depositor; i = inactive; ? = inconclusive; / = no result shown; [ ] = another dose, or the depositor's remark. Sampled rows, rich in hits. Any-hit rate of the full collection: about 5.3%. Unless noted, calls follow the shape of the dose curve; as a rule, active = well fitted curve in the direction sought with a large enough effect; inconclusive = small, poorly fitted or top-dose-only effect, or another doubt; inactive = no such curve, though single readings can be large; an effect the other way counts as inactive or inconclusive.
SMILES,MARV entry inh,HCV inh,LASV entry inh,Vaccinia Venus,FMDV inh,Vaccinia mCherry,WI-38 tox,PNC assembly inh,PC3M casp3-7,others
O=C(N/N=C/c1ccccc1O)c1cccc(C(F)(F)F)c1,5.6µM*,4µM*,?,?,68%,3.5µM*,-7%,28µM*,0,
Cc1cc(C)c(S(=O)(=O)/N=C2/C=C(Sc3ncn[nH]3)C(=O)c3ccccc32)cc1C,1.6µM*,?,13µM*,6.3µM*,?,?,-7%,6.3µM*,-7,
O=S(=O)(Nc1ccc(-n2cccc2)cc1)c1ccc(Cl)c(Cl)c1,/,-3%,/,/,-3%,/,/,/,/,
CCC(=O)N1c2ccc(S(=O)(=O)N3CCCCCC3)cc2CC1C (centres undefined),9%[46.1 µM],/,13%[46.1 µM],4%,21%,2%,/,/,/,
O=C1c2ccccc2NC(c2cn[nH]c2-c2ccccc2)N1O (centres undefined),-29%,-10%,2%,-20%,-27%,-24%,/,/,/,
O=C(N/N=C\c1ccc([N+](=O)[O-])s1)c1cncc(Br)c1,2.6µM*,10µM*,2.9µM*,/,?,/,-26%,22µM*,?,
COc1ccc(Cc2nnc(N/N=C/c3ccc(O)cc3)[nH]c2=O)cc1OC,?,0.89µM*,?,?,-25%,1.1µM*,?,?,-2,
Cc1cc(C(=O)COc2ccccc2Cl)c(C)n1-c1ccc2c(c1)OCO2,16µM*,-24%,4.1µM*,0%,29%,-1%,-15%,7.9µM*,-15,
Cc1ccc(NC(=O)C(Cc2ccccc2)N2Cc3ccccc3C2=O)cc1Cl (centres undefined),/,/,-15%[46.1 µM],-8%,-3%,i,/,/,/,
Cc1ccc(CSCC(=O)N/N=C/c2ccc(OCC(=O)Nc3ccc(C)cc3)cc2)cc1,-12%,4%,?,-12%,?,-19%,/,/,/,
COc1ccc(CN2CCC(C(=O)NCCc3ccc(OC)c(OC)c3)CC2)c(OC)c1,?,8%,-1%,1%,-20%,/,-27%,?,-8,
Cc1c(C#N)c(N)nc2c3c(sc12)NC(=O)CC3c1ccc(F)cc1 (centres undefined),?,-2%,15%,-10%,-15%,-8%,-12%,-10%,-6,
O=C(Nc1cccc(S(=O)(=O)N2CCCCCC2)c1)c1ccc2c(c1)OCO2,?,?,?,?,-2%,-24%,-14%,-30%,-8,
CN(C)c1ccc(N=Nc2ccccc2C(=O)OCC(=O)NC2CCCC2)cc1,?,-5%,?,-13%,1%,-5%,?,?,-13,
COc1ccc(C(C)(O)c2nc(-c3cccc(C(F)(F)F)c3)cs2)cc1 (centres undefined),/,/,/,-13%,-22%,i,/,/,/,
CCN(CC)C(=O)N1c2ccccc2C=Cc2ccccc21,1.1µM*,?,0.63µM*,?,?,/,18%,5µM*,-2,
COCc1nc(-c2ccc(-c3ccc(OC)cc3)nc2OC)no1,?,?,10%,-18%,37%,i,/,/,/,
O=c1c2ccccc2nnn1CSc1ccc2ccccc2n1,13%,4%,-1%,-6%,2%,-16%,19%,?,-8,
COc1ccccc1NC1=C(N2CCCCC2)C(=O)c2ccccc2C1=O,?,?,?,10µM*,10µM*,?,-21%,11µM*,?,
O=C(N/N=C/c1cc(Cl)ccc1O)C(=O)Nc1ccccc1OC(F)(F)C(F)F,?,?,?,?,-25%,14µM*,-8%,?,6,
Cc1ccc(Cl)cc1N(CC(=O)N1CCCCCC1)S(C)(=O)=O,7%,9%,9%,-12%,-7%,-15%,6%,8%,-6,
Cc1ccc(NC(=O)C2CCCC2)cc1Cl,?,1%,-27%[46.1 µM],20%,11%,14%,/,/,/,
CC1CCC2(C(=O)O)CCC3(C)C(=CCC4C3(C)CCC3[C@@]4(C)CC(O)C(O)[C@@]3(C)CO)C2C1C (some centres undefined),/,/,/,1%,-5%,-1%,/,/,/,
COC(=O)[C@]12CCCCC=C1N(CCc1ccc(OC)c(OC)c1)C(=O)[C@H](CC(=O)N1CCC(c3ccccc3)CC1)C2,/,/,/,?,-20%,0%,/,/,/,
O=C(C[N+]1(CCc2ccccc2)CCOCC1)c1cccc([N+](=O)[O-])c1,/,/,/,-9%,/,-16%,/,/,/,
SMILES,MARV entry inh,HCV inh,LASV entry inh,Vaccinia Venus,FMDV inh,Vaccinia mCherry,WI-38 tox,PNC assembly inh,PC3M casp3-7,others
CNC1=C(N(C(C)=O)c2ccc(Br)cc2)C(=O)c2ccccc2C1=O,2.3µM*,?,5.6µM*,5.6µM*,8.9µM*,?,?,?,?,
O=C(COC(=O)COc1ccccc1)Nc1ncc([N+](=O)[O-])s1,?,17%,6%,0%,13%,-13%,/,/,/,
COc1cccc2c1[C@H](C=Cc1ccccc1)[C@@H]([C@H](O)CO)OC2,-11%[14.2 µM],/,-31%[14.3 µM],/,/,/,/,/,/,
COc1ccc(S(=O)(=O)N(C(=O)c2ccncc2)c2ccc3oc(C)c(C(C)=O)c3c2)cc1,?,/,?,-22%[7.34 µM],-15%,-27%[7.34 µM],/,/,/,
C=CCn1c(=O)c2ccccc2n2c(SCC(=O)Nc3sc(C)c(CC)c3C(=O)OCC)nnc12,?,?,?,-2%,-25%,?,/,/,/,
COc1cc2c(cc1O)CCC1C2CC[C@]2(C)[C@@H](O)CC[C@@H]12 (some centres undefined),?,/,/,/,/,/,/,/,/,HeLa G2M arrest=1.1*

# Screens: PubChem, National Center for Advancing Translational Sciences (NCATS)
